Many of the other results were omitted from the sample, so hits are more common in it than they were.
KDM5B inh: Primary screen for KDM5B Histone Demethylases FDH-coupled qHTS; Potency, µM (series often up to 57.7 µM), actives largely listed as inhibitors; Lysine-specific demethylase 5B (Homo sapiens), Q9UGL1; 220,000 tested, 2.6% active; KDM5B demethylase, FDH-coupled NADH fluorescence (FDH is formaldehyde dehydrogenase); active = well fitted inhibition curve with a large enough effect; also: 0% is about no effect; nearly all actives have a fitted effect of over 70% in size
Target sequence (Q9UGL1 whole entry, looked up): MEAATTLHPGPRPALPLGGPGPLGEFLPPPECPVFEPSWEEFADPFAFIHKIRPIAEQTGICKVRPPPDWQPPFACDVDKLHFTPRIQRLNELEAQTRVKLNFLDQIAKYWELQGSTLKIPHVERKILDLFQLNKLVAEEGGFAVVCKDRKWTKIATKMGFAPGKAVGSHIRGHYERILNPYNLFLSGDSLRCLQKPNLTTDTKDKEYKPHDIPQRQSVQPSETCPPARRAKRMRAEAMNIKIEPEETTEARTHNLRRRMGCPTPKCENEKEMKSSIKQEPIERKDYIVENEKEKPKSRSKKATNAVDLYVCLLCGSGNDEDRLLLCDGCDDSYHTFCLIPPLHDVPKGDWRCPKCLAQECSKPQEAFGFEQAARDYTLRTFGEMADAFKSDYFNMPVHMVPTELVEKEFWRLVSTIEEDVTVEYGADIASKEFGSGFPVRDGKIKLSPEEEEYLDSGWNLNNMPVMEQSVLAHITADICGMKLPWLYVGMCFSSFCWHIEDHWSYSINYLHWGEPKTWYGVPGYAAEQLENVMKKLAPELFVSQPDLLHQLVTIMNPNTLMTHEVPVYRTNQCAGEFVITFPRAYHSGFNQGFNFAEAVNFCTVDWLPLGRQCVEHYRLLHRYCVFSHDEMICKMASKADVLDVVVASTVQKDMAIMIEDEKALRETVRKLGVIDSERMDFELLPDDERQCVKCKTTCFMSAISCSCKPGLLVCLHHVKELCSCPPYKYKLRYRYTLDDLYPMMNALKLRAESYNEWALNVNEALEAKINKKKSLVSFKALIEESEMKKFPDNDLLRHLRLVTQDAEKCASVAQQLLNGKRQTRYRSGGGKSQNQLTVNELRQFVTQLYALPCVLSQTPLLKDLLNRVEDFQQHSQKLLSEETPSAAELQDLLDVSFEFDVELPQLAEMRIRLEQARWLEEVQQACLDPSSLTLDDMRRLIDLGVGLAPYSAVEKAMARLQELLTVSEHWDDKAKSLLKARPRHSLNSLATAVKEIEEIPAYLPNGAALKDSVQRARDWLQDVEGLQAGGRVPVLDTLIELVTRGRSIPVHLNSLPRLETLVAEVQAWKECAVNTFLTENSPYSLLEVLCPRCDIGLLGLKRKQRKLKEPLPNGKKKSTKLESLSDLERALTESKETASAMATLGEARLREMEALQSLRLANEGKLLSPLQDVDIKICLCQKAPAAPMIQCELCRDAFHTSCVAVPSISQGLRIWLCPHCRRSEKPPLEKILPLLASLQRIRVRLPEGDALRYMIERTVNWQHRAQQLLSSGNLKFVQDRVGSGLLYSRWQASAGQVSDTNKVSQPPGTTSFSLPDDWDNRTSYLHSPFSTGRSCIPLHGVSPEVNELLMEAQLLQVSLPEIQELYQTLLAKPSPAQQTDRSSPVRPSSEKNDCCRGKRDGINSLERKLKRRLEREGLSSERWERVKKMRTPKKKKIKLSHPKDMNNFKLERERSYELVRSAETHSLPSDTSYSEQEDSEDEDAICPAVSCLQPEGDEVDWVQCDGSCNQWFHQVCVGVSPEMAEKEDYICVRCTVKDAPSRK
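Inhibition is measured as reduced NADH fluorescence generation from FDH coupling to formaldehyde release. Truncated KDM5BΔAP at 200 nM final acts on H3K4me3 peptide (12.5 µM in substrate mix) in pH 7.5 HEPES buffer with Tween-20, 30 min, room temperature.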
* marks the source's active call; other numbers are inactive results. Potency is read from the fitted curve at half-maximal effect.

Results for Cc1nn(-c2ccccc2)c(C)c1CN1CCC2(Cc3ccccc3CNC2=O)C1 (centres undefined) ?
KDM5B inh: inactive

How did CC(=O)N1CCC(C(=O)NCCOc2cccc(C)c2)CC1 do in these assays?
KDM5B inh: inactive

What do the screens show for `CCCCNC(=O)c1ccc2c(c1)ncn2-c1cc(OC)ccc1OC`?
KDM5B inh: inactive

What do the screens show for `O=C(NCC1Cn2cccc2CN1Cc1ccccc1)NC1CCCCC1` (centres undefined)?
KDM5B inh: 28µM*

What do the screens show for `COc1ccc(-c2nccc3c(=O)cc(N(C)C)oc23)cn1`?
KDM5B inh: 40µM*

Results for Cc1ccccc1-c1noc(CSc2nc(C)c(C)n2C2CCCC2)n1 ?
KDM5B inh: inactive

What do the screens show for `Cc1nn(C)cc1CN(C)Cc1cn(C)nc1-c1ccc(C2CCCCC2)cc1`?
KDM5B inh: inactive

How did O=C(Cc1cccc(F)c1)N1CCCC(Cc2nc(C3CCOCC3)no2)C1 (centres undefined) do in these assays?
KDM5B inh: 28µM*

Results for CCn1ccnc1CNC(=O)c1cc(OC)ccc1OC1CCN(C(=O)C2CC2)CC1 ?
KDM5B inh: 28µM*

Results for O=C(NCc1ccc(C(=O)N2CCCCC2)cc1)c1cccc(C(F)(F)F)c1 ?
KDM5B inh: inactive

Results for c1cncc(-c2nc(NC3CCN(C4CC4)CC3)c3ccccc3n2)c1 ?
KDM5B inh: inactive

What do the screens show for `COc1cc(F)ccc1C1=NN(C(C)=O)C(c2ccc3nccnc3c2)C1` (centres undefined)?
KDM5B inh: inactive

Results for COc1ccc(C2C(C#N)=C(N)OC(C(C)(C)C)=C2C#N)c(OC)c1OC (centres undefined) ?
KDM5B inh: inactive

What do the screens show for `CCc1cccc(NC(=O)c2nc3ccccc3nc2N(CC)CC)c1`?
KDM5B inh: inactive

What do the screens show for `O=C(Nc1cccc(S(=O)(=O)N2CCCC2)c1)c1ccccc1Oc1ccccc1`?
KDM5B inh: inactive

How did N#Cc1ccc(C(=O)N2CC[C@@H](CC(=O)O)[C@@H](CC3=NCCc4ccccc43)C2)cc1 do in these assays?
KDM5B inh: inactive

Results for Cc1ccc(S(=O)(=O)NC[C@H]2O[C@@H](CC(=O)N3CCN(c4ccccc4)CC3)[C@H](O)[C@@H]2O)cc1 ?
KDM5B inh: inactive

What do the screens show for `CC(C)N1CCC(N2CCCC(N3CCN(c4cccc(C(F)(F)F)c4)CC3)C2)CC1` (centres undefined)?
KDM5B inh: inactive

What do the screens show for `O=C(c1ccco1)N(CCc1ccccc1)Cc1cccs1`?
KDM5B inh: inactive

What do the screens show for `CCc1nc(-c2c3n(c(=O)n(Cc4ccc(C)cc4)c2=O)CCCC3)no1`?
KDM5B inh: inactive

Results for COc1cc(NC(=O)c2cc(=O)c3cc(C)ccc3o2)cc(OC)c1 ?
KDM5B inh: inactive

Results for COc1ccc2[nH]c(C)c(CCNC(=O)c3cc4ccccc4oc3=O)c2c1 ?
KDM5B inh: inactive

Results for COCCNC(=O)[C@@H]1C[C@@H](O)CN1C1CCN(C(=O)Cc2ccccc2)CC1 ?
KDM5B inh: inactive

Results for Cc1ccc(-c2cccc(C=O)c2)c(C)c1 ?
KDM5B inh: inactive

What do the screens show for `COc1ccc(CCC(=O)N2CCC(Cc3nc(C4CC4)n[nH]3)CC2)cc1`?
KDM5B inh: 20µM*

What do the screens show for `Cc1ccc(C2=C(O)C(=O)N(Cc3cccnc3)C2c2cccc(Cl)c2)cc1` (centres undefined)?
KDM5B inh: inactive

What do the screens show for `COc1ccc(Nc2nc(-c3ccc(OC)cc3)c(C)s2)cc1`?
KDM5B inh: inactive

How did O=C(Nc1cccc(OCC2CCCO2)c1)C1CCN(C(=O)C2CC2)CC1 (centres undefined) do in these assays?
KDM5B inh: inactive

How did Cc1nn(C(=O)CCCC(=O)N2CCC(Cc3nncn3CC3CC3)CC2)c2ccccc12 do in these assays?
KDM5B inh: inactive

How did CC1(COc2ccc3[nH]ccc3c2)COc2ccc(C(=O)N3CCOCC3)cc2N1 (centres undefined) do in these assays?
KDM5B inh: inactive

Results for CCOc1ccc(Cl)cc1CNCc1cccnc1 ?
KDM5B inh: inactive

How did O=C1CC2(CCN(C(=O)c3ccc4c(c3)OCO4)CC2)Oc2cc(Cl)ccc21 do in these assays?
KDM5B inh: inactive

What do the screens show for `CCN(CC)S(=O)(=O)c1ccc2oc(SC(C(=O)NC3CC3)c3ccccc3)nc2c1` (centres undefined)?
KDM5B inh: inactive

Results for Cc1cc(C)c(NC(=O)COC(=O)c2cccc(C)c2O)c(Cl)c1 ?
KDM5B inh: inactive

What do the screens show for `CC(C)CC1NC(=O)N(Cc2cc(F)cc3cccnc23)C1=O` (centres undefined)?
KDM5B inh: inactive

Results for C[C@@H]1C(=O)O[C@H]2[C@H]1CC[C@@]1(C)Cc3sc(NC(=O)c4ccc(N(C)C)cc4)nc3[C@@H](C)[C@H]21 ?
KDM5B inh: 28µM*

What do the screens show for `O=C(Nc1cc(Cl)cc(Cl)c1)c1ccc(S(=O)(=O)C2CCS(=O)(=O)C2)cc1` (centres undefined)?
KDM5B inh: inactive

How did COc1cccc(-c2ccc(NC(=O)C3CCCN3C(=O)C3(C)CC3)cc2)c1 (centres undefined) do in these assays?
KDM5B inh: inactive

What do the screens show for `COc1cccc(-c2nn(-c3ccccc3)c(OC(C)=O)c2-c2ccc(NC(=O)C3CCCC3)cc2)c1`?
KDM5B inh: 13µM*

Results for CCC(O)C1CCN(C(=O)c2cnn3cc(CN(CC)CC)cnc23)CC1 (centres undefined) ?
KDM5B inh: inactive

Results for COc1ccc(C(=O)N[C@@H]2CN(c3ncccn3)C[C@H]2CN(C)C)c(OC)c1 ?
KDM5B inh: 25µM*

Results for CC(=O)N1CCN(C(=O)C[C@@H]2C[C@@H](C(C)C)[C@H](CNC(=O)c3cncnc3)C=C2C)CC1 ?
KDM5B inh: inactive

What do the screens show for `c1ccc(OCC2CN(Cc3ccncc3)CC23CN(c2ccccc2)C3)cc1` (centres undefined)?
KDM5B inh: 32µM*

How did O=C(c1ccc(F)cc1)N1CCC2(CC1)CN(Cc1ccccc1)CC2CO (centres undefined) do in these assays?
KDM5B inh: inactive

Results for CC(C)C(C(=O)NC(c1ccccc1)C1CCCC1)c1ccccc1 (centres undefined) ?
KDM5B inh: inactive

What do the screens show for `O=C(c1ccsc1)N1CCCC2(C1)Nc1cccnc1NC2=NC1CCCC1` (centres undefined)?
KDM5B inh: 8.9µM*

What do the screens show for `Cc1nc(-c2ccc(F)cc2)n(CC(=O)Nc2cccc(C(F)(F)F)c2)c(=O)c1CCO`?
KDM5B inh: inactive

What do the screens show for `COc1ccc(-c2cc3c(cn2)CN(Cc2cccnc2)CCN3)cc1F`?
KDM5B inh: 35µM*

What do the screens show for `Cn1nc(CC(=O)N2CCOCC2)c2ccccc2c1=O`?
KDM5B inh: inactive

Results for CC(C)(C)C(=O)NC(NC(=O)C(C)(C)C)c1ccc(F)cc1 ?
KDM5B inh: inactive

How did CCNC(=O)NC(=O)C(C)Oc1ccc(C(=O)c2ccc(Cl)cc2)cc1 (centres undefined) do in these assays?
KDM5B inh: inactive

Results for Cc1ccc(-c2cc(C(=O)NCCC(c3ccccc3)c3ccccc3)c3ccccc3n2)cc1 ?
KDM5B inh: inactive

How did O=C(c1ccccn1)N1CCC(N2CCCC2=O)CC1 do in these assays?
KDM5B inh: inactive

How did COc1cc(C2C3=C(CCCC3=O)Nc3c(C#N)cnn32)cc(OC)c1O (centres undefined) do in these assays?
KDM5B inh: inactive

How did COc1ccc(C2Cn3nnc(-c4noc(-c5cc(F)ccc5F)n4)c3CO2)cc1 (centres undefined) do in these assays?
KDM5B inh: 18µM*

Results for O=C(Nc1ccc(F)cc1)C1CCN(c2ncnc3c2sc2ncccc23)CC1 ?
KDM5B inh: inactive

What do the screens show for `CCCc1noc(-c2ccn3c(CNC(=O)c4cc(Cl)ccc4F)nnc3c2)n1`?
KDM5B inh: inactive

How did COc1ccccc1-c1nc2cnccn2c1NCCC(=O)Nc1ccc2c(c1)OCO2 do in these assays?
KDM5B inh: 28µM*

What do the screens show for `O=C(N[C@@H]1CCOC[C@H]1OCCO)C1CCN(Cc2ccco2)CC1`?
KDM5B inh: inactive

How did COc1ccc(CCC(=O)N2CCC[C@H]2c2nc(-c3ccc(C)cc3)no2)cc1 do in these assays?
KDM5B inh: inactive
